Reference: PubChem BioAssay (Tox21)
Several values for one entry are separate records, joined by “and”; a condition that tells them apart may be missing. Identical values can stand only once. Records with an inconclusive call do not appear. Some structures have more than one record in an assay (separate samples or runs), and their calls can disagree. Activity calls are given as the source filed them. Unless noted, calls come from the whole dose curve; as a rule, active = well fitted curve in the direction sought with a large enough effect in the repeat runs; inconclusive = weak or mixed curves; inactive = no such curve, though single readings can be large; an effect the other way counts as inactive or inconclusive.

How the values were obtained:
[1] = molecular target: Peroxisome proliferator-activated receptor delta (Homo sapiens) (UniProt Q03181); test: qHTS assay to identify small molecule agonists of the peroxisome proliferator-activated receptor delta (PPARd) signaling pathway (AID 743212; calls by dose curve)
Outline: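 HEK293H PPARd-bla cells; 5 h preincubation 37 C/5% CO2; compound (DMSO) 37 C; LiveBLAzer B/G FRET substrate 2 h RT; fluorescence intensity.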

[2] = qHTS assay to identify small molecule antagonists of the peroxisome proliferator-activated receptor delta (PPARd) signaling pathway - cell viability counter screen (AID 743213); note: nearly all actives have a fitted effect of over 50% in size
Outline: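 CellTiter-Glo was added to PPARd-bla HEK293H wells following 17 h compound treatment in the presence of 300 nM L165041. Luminescence was recorded after 30 min at room temperature.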

[3] = molecular target: Peroxisome proliferator-activated receptor delta (Homo sapiens) (UniProt Q03181); test: qHTS assay to identify small molecule antagonists of the peroxisome proliferator-activated receptor delta (PPARd) signaling pathway (AID 743215; active = well fitted inhibition curve with a large enough effect in the signal ratio in the repeat runs, not every such curve was filed as active; the % refers to the signal ratio;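 note: cells stimulated with agonist L165041 at 300 nM final during compound exposure; series mostly up to about 62 µM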)
Outline: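 PPARd-bla HEK293H cells (UAS-bla reporter) preincubated 5 h, then given compound plus 300 nM final L165041 agonist for 17 h at 37 C. Beta-lactamase activity read by LiveBLAzer B/G FRET substrate fluorescence after 2 h at room temperature.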

[4] = molecular target: Bile acid receptor (Homo sapiens) (UniProt Q96RI1); test: qHTS assay to identify small molecule antagonists of the farnesoid-X-receptor (FXR) signaling pathway (AID 743217; active = well fitted inhibition curve with a large enough effect in the signal ratio in the repeat runs, not every such curve was filed as active; the % refers to the signal ratio)
Outline: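 FXR-UAS-bla HEK 293T cells (beta-lactamase reporter) given compound plus chenodeoxycholic acid (50 uM final), 16 h at 37C. LiveBLAzer B/G FRET substrate added for 2 h at room temperature; fluorescence read.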

[5] = qHTS assay to identify small molecule agonists of the farnesoid-X-receptor (FXR) signaling pathway - cell viability counter screen (AID 743218); note: nearly all actives have a fitted effect of over 45% in size
Outline: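 FXR-UAS-bla HEK 293T cells exposed to compounds for 16 h at 37C. Cytotoxicity read in the same wells by CellTiter-Glo luminescence after 30 min at room temperature, following the beta-lactamase FRET read.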

[6] = molecular target: Bile acid receptor (Homo sapiens) (UniProt Q96RI1); test: qHTS assay to identify small molecule agonists of the farnesoid-X-receptor (FXR) signaling pathway (AID 743220; active = well fitted activation curve with a large enough effect in the signal ratio in the repeat runs, not every such curve was filed as active; the % refers to the signal ratio)
Outline: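 Beta-lactamase reporter under UAS control in GeneBLAzer FXR HEK 293T cells (5000/well) measured with LiveBLAzer FRET substrate after 2 h at room temperature. Compound exposure lasted 16 h at 37C.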

[7] = molecular target: Vitamin D3 receptor (Homo sapiens) (UniProt P11473); test: qHTS assay to identify small molecule agonists of the vitamin D receptor (VDR) signaling pathway (AID 743222; calls by dose curve)
Outline: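 VDR-bla cells plated 4 h at 37 C, then exposed to compounds for 16 h at 37 C. Beta-lactamase reporter activity measured by fluorescence after 2 h room-temperature loading with LiveBLAzer B/G FRET substrate.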

[8] = molecular target: Vitamin D3 receptor (Homo sapiens) (UniProt P11473); test: qHTS assay to identify small molecule antagonists of the vitamin D receptor (VDR) signaling pathway (AID 743223; active = well fitted inhibition curve with a large enough effect in the signal ratio in the repeat runs, not every such curve was filed as active; the % refers to the signal ratio)
Outline: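 After VDR-bla cells are plated and left 4 h at 37C, DMSO-dissolved compounds and 3 nM (final) calcitriol agonist are added. Incubation continues 16 h at 37C; FRET beta-lactamase substrate then develops 2 h at room temperature.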

[9] = qHTS assay to identify small molecule agonists of the vitamin D receptor (VDR) signaling pathway - cell viability counter screen (AID 743224); note: nearly all actives have a fitted effect of over 50% in size; note: potency is the fitted concentration of half-maximal effect
Outline: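 VDR-bla cells, 4 h after plating, exposed to compounds for 16 h at 37C; viability then read in the same wells as CellTiter-Glo luminescence after 30 min at room temperature, following the bla FRET read.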

[10] = qHTS assay to identify small molecule antagonists of the vitamin D receptor (VDR) signaling pathway - cell viability counter screen (AID 743225); note: nearly all actives have a fitted effect of over 50% in size
Outline: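 Cytotoxicity toward the VDR-bla HEK 293T line was scored by ATP-based CellTiter-Glo luminescence, read in the wells already used for the beta-lactamase readout after 16 h compound treatment under 3 nM 1-alpha,25-dihydroxyvitamin D3 stimulation.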

[11] = qHTS assay to identify small molecule agonists of the NFkB signaling pathway (AID 1159509; active = well fitted curve in the direction sought with a large enough effect in the signal ratio in the repeat runs, not every such curve was filed as active; the % refers to the signal ratio; note: series mostly up to about 61 µM)
Outline: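 NFkB-bla ME-180 cells carry a beta-lactamase reporter under an NF-kB response element. They were plated overnight, then exposed to compounds for 5 h at 37 C. Read-out is LiveBLAzer FRET after 1.5 hr at room temperature (405 nm excitation; 460/530 nm emission).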

[12] = qHTS assay to identify small molecule agonists of the NFkB signaling pathway - cell viability counter screen (AID 1159515; calls by dose curve; note: series mostly up to about 61 µM; nearly all actives have a fitted effect of over 55% in size)
Outline: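 NFkB-bla ME-180 cells, 2,000/well, plated overnight at 37 C; compound added for 5 hr at 37 C. Viability read in the same wells as the bla reporter, by CellTiter-Glo luminescence after 30 min at room temperature.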

[13] = qHTS assay to identify small molecule agonists of the endoplasmic reticulum stress response signaling pathway (AID 1159516; active = well fitted activation curve with a large enough effect in the signal ratio in the repeat runs, not every such curve was filed as active; the % refers to the signal ratio; note: potency is the fitted concentration of half-maximal effect)
Outline: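 CellSensor ESRE-bla HeLa cells, 1,500 per well, plated overnight, then exposed to compounds for 5 hr at 37 C. Beta-lactamase reporter read with LiveBLAzer B/G FRET substrate after 2 hr at room temperature, 405 nm excitation, 460 and 530 nm emission.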

[14] = qHTS assay to identify small molecule agonists of the endoplasmic reticulum stress response signaling pathway - cell viability counter screen (AID 1159517; calls by dose curve; note: nearly all actives have a fitted effect of over 50% in size; note: potency is the fitted concentration of half-maximal effect)
Outline: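 HeLa cells carrying an ESRE-driven beta-lactamase reporter receive compound for 5 hr at 37 C. Cell viability is then gauged with CellTiter-Glo by luminescence, 30 min at room temperature.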

[15] = qHTS assay to identify small molecule antagonists of the retinoid-related orphan receptor gamma (ROR-gamma) signaling pathway - cell viability counter screen (AID 1159520); note: nearly all actives have a fitted effect of over 50% in size
Outline: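 Cytotoxicity was read from cellular ATP (CellTiter-Glo luminescence) after 16 hr at 37 C with 1 uM doxycycline induction. The inducer was added 2 hr after compound transfer to Tet-on ROR gamma CHO cells.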

[16] = molecular target: Nuclear receptor ROR-gamma (Homo sapiens) (UniProt P51449); test: qHTS assay to identify small molecule antagonists of the retinoid-related orphan receptor gamma (ROR-gamma) signaling pathway (AID 1159521; note: nearly all actives have a fitted effect of over 50% in size; note: potency is the fitted concentration of half-maximal effect)
Outline: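 Readout: ONE-Glo luciferase luminescence, 30 min at room temperature. System: Tet-on RORγ CHO, RORE-LUC. Sequence: compound 2 h, doxycycline 1 uM final, 16 h at 37 C.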

[17] = qHTS assay to identify small molecule agonists of the AP-1 signaling pathway - cell viability counter screen (AID 1159525; calls by dose curve; note: nearly all actives have a fitted effect of over 55% in size)
Outline: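 Luminescent ATP readout (Cell Titer Glo, 30 min RT), normalised to DMSO and tetra n-octyl ammonium bromide controls. Cells were ME-180 AP-1-bla in 0.5% dialyzed FBS Opti-MEM, with a 5 h, 37 °C compound exposure.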

[18] = qHTS assay to identify small molecule agonists of the AP-1 signaling pathway (AID 1159526; calls by dose curve)
[19] = qHTS assay to identify small molecule antagonists of the farnesoid-X-receptor (FXR) signaling pathway - cell viability counter screen (AID 743221; active = well fitted cell-killing curve with a large enough effect in the repeat runs, not every such curve was filed as active; note: nearly all actives have a fitted effect of over 50% in size)
Outline: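 CellTiter-Glo, 30 min RT, luminescence; same wells as the LiveBLAzer FRET read. Cells: FXR-UAS-bla HEK 293T. Treatment: compound with chenodeoxycholic acid 50 uM final, 16 h at 37 C.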

[20] = qHTS assay to identify small molecule agonists of the peroxisome proliferator-activated receptor delta (PPARd) signaling pathway - cell viability counter screen (AID 743211); note: nearly all actives have a fitted effect of over 55% in size
Outline: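 Multiplexed format: after the 2 h room-temperature LiveBLAzer B/G FRET step, CellTiter-Glo was added to the same wells. Luminescence after 30 min gave cell viability; compound exposure was 17 h at 37C.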

Measured: Potency

Chain of Bile acid receptor (Homo sapiens) (Q96RI1 whole entry, looked up): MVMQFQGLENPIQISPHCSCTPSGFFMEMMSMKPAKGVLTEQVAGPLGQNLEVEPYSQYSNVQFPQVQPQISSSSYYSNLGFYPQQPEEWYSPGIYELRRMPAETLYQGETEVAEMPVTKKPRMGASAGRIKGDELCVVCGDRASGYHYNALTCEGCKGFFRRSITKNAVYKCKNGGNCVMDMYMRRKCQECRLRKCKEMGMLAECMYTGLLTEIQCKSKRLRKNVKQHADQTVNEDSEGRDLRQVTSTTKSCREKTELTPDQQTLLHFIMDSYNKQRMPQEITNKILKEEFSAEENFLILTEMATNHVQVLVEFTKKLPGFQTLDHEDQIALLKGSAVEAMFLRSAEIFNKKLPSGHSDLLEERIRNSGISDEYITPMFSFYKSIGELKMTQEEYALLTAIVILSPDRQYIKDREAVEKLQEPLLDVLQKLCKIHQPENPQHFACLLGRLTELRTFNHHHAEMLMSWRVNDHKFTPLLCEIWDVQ
Chain of Vitamin D3 receptor (Homo sapiens) (P11473 whole entry, looked up): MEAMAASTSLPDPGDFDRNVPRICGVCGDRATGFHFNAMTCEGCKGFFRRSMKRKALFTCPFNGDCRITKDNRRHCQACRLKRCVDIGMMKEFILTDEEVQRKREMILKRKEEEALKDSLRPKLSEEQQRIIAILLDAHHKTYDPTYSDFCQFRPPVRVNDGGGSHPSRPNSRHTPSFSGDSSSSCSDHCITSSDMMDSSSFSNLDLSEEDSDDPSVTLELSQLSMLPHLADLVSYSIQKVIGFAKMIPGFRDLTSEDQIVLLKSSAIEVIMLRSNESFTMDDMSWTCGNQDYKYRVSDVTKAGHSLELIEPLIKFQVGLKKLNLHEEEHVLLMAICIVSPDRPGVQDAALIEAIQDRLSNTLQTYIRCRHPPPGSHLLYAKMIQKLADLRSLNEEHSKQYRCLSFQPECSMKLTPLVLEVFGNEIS
Chain of Peroxisome proliferator-activated receptor delta (Homo sapiens) (Q03181 whole entry, looked up): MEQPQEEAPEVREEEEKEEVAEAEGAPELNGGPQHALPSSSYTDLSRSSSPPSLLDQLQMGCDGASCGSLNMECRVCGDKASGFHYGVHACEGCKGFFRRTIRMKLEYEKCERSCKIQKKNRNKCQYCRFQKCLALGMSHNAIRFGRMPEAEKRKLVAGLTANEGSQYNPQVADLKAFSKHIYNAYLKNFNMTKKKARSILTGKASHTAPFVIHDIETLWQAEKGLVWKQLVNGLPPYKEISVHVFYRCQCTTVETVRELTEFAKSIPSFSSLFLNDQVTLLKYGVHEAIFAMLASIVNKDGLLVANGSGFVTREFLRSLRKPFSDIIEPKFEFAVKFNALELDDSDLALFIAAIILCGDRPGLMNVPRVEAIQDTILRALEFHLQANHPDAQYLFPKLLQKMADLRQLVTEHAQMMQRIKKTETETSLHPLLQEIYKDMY

NC=O
not listed: [19] | [20]
inactive: all other assays above

c1ccc2c(c1)c1cccc3ccc4cccc2c4c31
active: [13] 48.6 µM
not listed: [20]
inactive: all other assays above

O=C(c1ccccc1)c1ccc(O)cc1O
55.5 µM (active) and inactive: [16]
not listed: [7] | [8]
inactive: all other assays above

Nc1ccc(Cl)cc1Cl
not listed: [7] | [8] | [19]
inactive: all other assays above

Clc1nc(Cl)c(Cl)c(Cl)c1Cl
not listed: [4] | [6] | [17] | [20]
inactive: all other assays above

Cn1cnc([N+](=O)[O-])c1Sc1ncnc2nc[nH]c12
30.5 µM (active) and inactive: [16]
not listed: [4] | [6] | [7] | [8] | [9] | [19]
inactive: all other assays above

Nc1ncnc2nc[nH]c12
not listed: [17] | [19] | [20]
inactive: all other assays above

CC(=O)C1(C)CC2=C(CCCC2(C)C)CC1C (stereo not given)
not listed: [4] | [6] | [20]
inactive: all other assays above

COc1ccc(C(=O)CC(=O)c2ccc(C(C)(C)C)cc2)cc1
not listed: [4] | [16]
inactive: all other assays above

O=C(O)c1ccccc1Nc1cccc(C(F)(F)F)c1
not listed: [1] | [4] | [6] | [7] | [19] | [20]
inactive: all other assays above

Cc1cccc([N+](=O)[O-])c1C
not listed: [4] | [6] | [15] | [16] | [20]
inactive: all other assays above

c1ccc2cc(Nc3ccc(Nc4ccc5ccccc5c4)cc3)ccc2c1
not listed: [1] | [6] | [13] | [20]
inactive: all other assays above

c1ccncc1
not listed: [1] | [3] | [4] | [6] | [8] | [15] | [17]
inactive: all other assays above

CC(=O)Oc1ccccc1C(=O)Nc1ncc([N+](=O)[O-])s1
inactive: [20] | [1] | [4] | [11] | [12] | [16] | [18]
889 nM (active) and inactive: [14]
active: [9] 12.6 µM

O=Cc1ccccc1O
not listed: [4] | [6] | [15]
inactive: all other assays above

Cc1ccc(C(=O)c2cc(O)c(O)c([N+](=O)[O-])c2)cc1
active: [16] 27.3 µM and 26.6 µM
not listed: [1] | [3] | [4] | [6] | [7] | [9] | [12] | [19]
inactive: all other assays above
